RGS4-Gao reg = human RGS4-Galphao interaction regulation | 0.33% of 220,000 active | binding response (% of control), % at 10 µM | Multiplexed bead flow cytometry, RGS4-Galphao binding; actives lie on both sides | P09471; in the data active = binding response below about 49% or above about 150%; inactive = in between;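 also: fluorescent Galphao activated with aluminum fluoride binding bead-coupled RGS4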
Avidin fluor = avidin bead compound fluorescence profile | Avidin beads, compound fluorescence 488/530 nm, flow cytometry; stronger effect = higher value | fluorescence (KMESF) at 10 µM | 0.38% of 220,000 active | AID 1775; in the data active = fluorescence above about 47
RGS16-Gao HTS = RGS16-Galphao interaction regulator (human). O15492+P09471. bead-based flow cytometry RGS16-Galphao binding, fluorescence; actives lie on both sides. binding response (% of control), % at 10 µM. 0.38% of 220,000 active. AID 1441;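 also: Galphao activated by GDP with aluminum fluoride before binding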
Target sequence (O15492 whole entry, looked up): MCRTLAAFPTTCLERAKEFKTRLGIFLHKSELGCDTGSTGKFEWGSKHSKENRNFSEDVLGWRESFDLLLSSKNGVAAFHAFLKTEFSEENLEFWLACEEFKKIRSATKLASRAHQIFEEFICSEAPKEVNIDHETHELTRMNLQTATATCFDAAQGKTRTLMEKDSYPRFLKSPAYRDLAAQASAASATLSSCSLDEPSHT
Target sequence (P09471 whole entry, looked up): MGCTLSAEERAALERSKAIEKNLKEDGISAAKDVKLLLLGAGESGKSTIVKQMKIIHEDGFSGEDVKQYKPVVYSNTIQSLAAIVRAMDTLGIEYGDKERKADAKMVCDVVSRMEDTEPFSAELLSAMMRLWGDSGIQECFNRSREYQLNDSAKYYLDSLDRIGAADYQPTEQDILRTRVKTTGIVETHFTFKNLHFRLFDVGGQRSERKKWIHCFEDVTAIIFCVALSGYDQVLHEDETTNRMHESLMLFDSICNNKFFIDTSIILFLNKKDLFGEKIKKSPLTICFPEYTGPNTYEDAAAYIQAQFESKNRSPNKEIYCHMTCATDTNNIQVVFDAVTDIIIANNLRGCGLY
GSH fluor = compound fluoresces at 488/530 nm on GSH beads; fluorescence (KMESF) at 10 µM; GSH beads flow cytometry, compound fluorescence 488/530 nm; stronger effect = higher value; AID 1776; 0.25% of 190,000 active; in the data active = fluorescence above about 89;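 also: glutathione beads carrying GST-tagged Bcl family fusion proteins plus one bare bead set; values are compound well signal with DMSO vehicle wells as background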
RGS8-Gao reg = human RGS8-Galphao interaction regulation | P09471 | multiplexed bead flow cytometry, RGS8-Galphao binding; actives lie on both sides | response (percent of control binding), % at 10 µM | 0.34% of 220,000 active | AID 1423; in the data active = response below about 60% or above about 140%; inactive = in between;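 also: Galphao activated as the GDP aluminium fluoride complex binding bead-coupled RGS8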
RGS7-Gao reg = modulates binding of RGS7 to human Galphao; P09471; Multiplexed bead flow cytometry; actives lie on both sides; binding response (% of control), % at 10 µM; 0.35% of 220,000 active; AID 1439; in the data active = binding response below about 49% or above about 150%; inconclusive = no clear call, values can overlap the other calls; inactive = in between;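 also: fluorescent Galphao held in activated GDP-AlF4 state binding bead-coupled RGS7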
RGS4-Gao HTS = modulates binding between human RGS4 and Galphao | 99% of 1,600 active | multiplexed bead flow cytometry, RGS–Galpha-o binding | shares compounds with RGS16-Gao HTS | RGS4–Galpha-o binding response, % at 10 µM;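 also: fluorescently labeled Galpha-o bound to GDP with aluminium fluoride binding biotinylated RGS beads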
Biotin-avidin = interferes with biotinylated probe binding to avidin beads | inhibition, % at 10 µM | 1,700 tested, under 10 active | streptavidin beads, fluorescein-biotin binding, flow cytometry | shares compounds with RGS16-Gao HTS;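 active = inhibition above 50%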;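 also: median green fluorescence of gated singlet beads compared with DMSO control wells; 0% = DMSO wells and 100% = complete loss of bead fluorescence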
RGS8-Gao single = RGS8-Galphao interaction regulation, single point confirmation; binding response (% of control), % at 10 µM; bead-based flow cytometry RGS8-Galphao binding, fluorescence; actives lie on both sides; 3% of 1,700 active; shares compounds with RGS16-Gao HTS; in the data active = binding response below about 72% or above about 130%; inactive = in between;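 also: Galphao activated as GDP AlF4 complex before binding bead RGS8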
RGS7-Gao confirm = RGS7-Galphao interaction regulation, single point confirmation; shares compounds with RGS16-Gao HTS; bead-based flow cytometry RGS7-Galphao binding; actives lie on both sides; response (percent of control binding), % at 10 µM; 7.8% of 1,700 active; AID 1837; in the data active = response below about 75% or above about 130%; inactive = in between;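 also: fluorescent Galphao activated with GDP and aluminum fluoride binding bead-coupled RGS7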
RGS16-Gao conf = confirmation of regulators of human RGS16-Galphao interaction. shares compounds with RGS16-Gao HTS. bead-based flow cytometry, RGS16-Galphao binding; actives lie on both sides. response (% of control binding), % at 10 µM. 4% of 1,700 active; in the data active = response below about 74% or above about 130%; inactive = in between;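 also: Galphao activated as the GDP aluminium fluoride complex binding bead-coupled RGS16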
RGS4-Gao confirm = confirmation of regulators of human RGS4-Galphao interaction | binding response (% of control), % at 10 µM | RGS4-Galphao binding, multiplexed bead flow cytometry; actives lie on both sides | 4% of 1,700 active | AID 1840 | shares compounds with RGS16-Gao HTS; in the data active = binding response below about 74% or above about 130%; inactive = in between
RGS19-Gao single = confirmation of regulators of human RGS19-Galphao interaction | shares compounds with RGS16-Gao HTS | bead-based flow cytometry RGS19-Galphao binding; actives lie on both sides | response (percent of control binding), % at 10 µM | 5% of 1,700 active | AID 1841; in the data active = response below about 50% or above about 160%; inactive = in between;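 also: 100% = no compound control and 0% = blank background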
* hit, by the source's call; ? = inconclusive; / = no result shown; [ ] = another dose, or the depositor's remark. In the library only some 1.2% were active in any assay of this set; here they are far more common. Unless noted, no rule for the calls is given here.

SMILES | RGS4-Gao reg | Avidin fluor | RGS16-Gao HTS | GSH fluor | RGS8-Gao reg | RGS7-Gao reg | Biotin-avidin | RGS8-Gao single | RGS7-Gao confirm | RGS16-Gao conf | RGS4-Gao confirm | RGS19-Gao single | others
COc1ccc(NC(=S)Nc2ccc(OCc3ccccc3)cc2)c(OC)c1 | 139.6 | 11 | 37.0 | 18 | 117.2 | 164.9*[activator] | 0.9 | 103.1 | 102.8 | 102.0 | 101.3 | 105.0 | RGS4-Gao HTS=139.6*
CC(C)CNC(=O)CCCc1ccccc1 | 99.5 | 9 | 100.4 | 8 | 100.0 | 95.3 | / | / | / | / | / | /
O=c1[nH]c2ccccc2nc1C(F)(F)F | 172.7*[activator] | 6 | 167.3 | / | 136.9 | ? | -0.6 | 93.2 | 89.0 | 90.6 | 93.6 | 100.9
O=C(CCCCn1c(=O)[nH]c2ccccc2c1=O)NCCc1c[nH]c2ccccc12 | 102.7 | 7 | 90.8 | 14 | 96.5 | 100.9 | / | / | / | / | / | /
COc1ccc(/C=C\C(=O)NCc2ccc3c(c2)cc(C)n3C)cc1OC | 79.4 | 4 | 22.9* | 15 | 70.8 | 79.3 | / | / | / | / | / | / | RGS4-Gao HTS=79.4*
O=C(CSc1nnc(CNc2ccccc2)o1)N1CCc2ccccc21 | 97.5 | 6 | 101.9 | 15 | 98.2 | 99.5 | / | / | / | / | / | /
O=C(NCCN1CCCOC1=O)C(=O)NCCN1CCCOC1=O | 98.6 | 8 | 98.6 | / | 99.2 | ? | / | / | / | / | / | /
CCOC(=O)COc1nc(-c2ccc(Cl)cc2)cc(-c2ccco2)c1C#N | 177.3*[activator] | 82* | 155.4 | / | 110.1 | ? | 0.3 | 100.0 | 98.1 | 100.2 | 99.5 | 93.3
Cc1nc2c(cnn2-c2ccc(Cl)cc2)c(=O)n1-c1ccc(N2CCC(C)CC2)cc1 | 150.3*[activator] | 18 | 178.2 | 21 | 108.7 | 171.0*[activator] | -0.6 | 105.0 | 107.7 | 109.6 | 103.6 | 122.2
CCOC(=O)C1CCCN(C(=O)c2cc(-c3ccc(F)cc3)nc3ccccc23)C1 (stereo not drawn) | 100.8 | 23 | 113.3 | 11 | 103.4 | 104.2 | / | / | / | / | / | /
CCn1cc(C(=O)O)c(=O)c2cc(F)c(N3CCN(C(=S)NC(=O)c4ccccc4)CC3)cc21 | 90.3 | 8 | 90.0 | / | 92.7 | ? | / | / | / | / | / | /
O=C(O)/C=C/c1cn(Cc2ccccc2Cl)nc1-c1ccccc1 | 103.7 | 5 | 103.5 | / | 103.7 | ? | / | / | / | / | / | /
CCOCCCNC(=O)c1ccc(N2CCOCC2)c(NS(=O)(=O)c2ccc(OC)cc2)c1 | 108.0 | 6 | 100.9 | 14 | 104.1 | 100.1 | / | / | / | / | / | /
CCNc1ccc(S(=O)(=O)N(C)C)cc1NCC(=O)Nc1ccccc1F | 102.4 | 13 | 111.7 | 8 | 106.7 | 104.0 | / | / | / | / | / | /
Cc1c(NS(=O)(=O)c2ccc(Cl)c(C(=O)OC(C)C(=O)NCc3ccco3)c2)c(=O)n(-c2ccccc2)n1C (stereo not drawn) | 98.6 | 23 | 98.5 | 13 | 97.0 | 94.2 | / | / | / | / | / | /
CC(C)NC(=O)c1ccc(C2SCC(=O)N2Cc2ccccc2)cc1 (stereo not drawn) | 266.7*[activator] | 185* | 346.4*[activator] | 21 | 89.9 | 254.3*[activator] | -0.7 | 87.7 | 75.3* | 84.2 | 82.4 | 71.1
COc1ccc(-c2nc(C)sc2C)cc1 | 114.7 | 3 | 266.4 | 7 | 142.3*[activator] | 118.2 | -0.8 | 98.4 | 102.2 | 101.7 | 100.5 | 95.9 | RGS4-Gao HTS=114.7*

Bioassay records: PubChem BioAssay, NMMLSC
